In PubChem BioAssay (NCI):
This is part of a sample that, as a whole, favours compounds with a hit. Of some 83,000 tested, about 20% had one in any assay.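 Plates (96-well) were seeded with cells, treated with compound at one concentration, and incubated for 48 hours before percent growth was determined.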 Unmarked numbers belong to inactive results. Active and inactive are the calls of the source. Rule for the calls: active = growth percent below 10; inactive = the rest.

Experiments:
Assay in all cases: NCI-60 one-dose screen, 48 h (100 = growth as untreated, 0 = no growth, -100 = all killed)
Conditions in all cases: 10 µM
[1] = tested on: HT29 colon
[2] = tested on: SNB-75 CNS
[3] = tested on: SNB-19 CNS
[4] = tested on: U251 CNS
[5] = tested on: PC-3 prostate
[6] = tested on: UACC-62 melanoma
[7] = tested on: LOX IMVI melanoma
[8] = tested on: SK-MEL-28 melanoma
[9] = tested on: SK-MEL-2 melanoma
[10] = tested on: EKVX NSCLC
[11] = tested on: SN12C renal
[12] = tested on: UO-31 renal
[13] = tested on: TK-10 renal
[14] = tested on: ACHN renal
[15] = tested on: A498 renal
[16] = tested on: CCRF-CEM leukemia
[17] = tested on: MOLT-4 leukemia
[18] = tested on: SR leukemia
[19] = tested on: CAKI-1 renal
[20] = tested on: SK-MEL-5 melanoma

Row | SMILES | growth [1] | growth [2] | growth [3] | growth [4] | growth [5] | growth [6] | growth [7] | growth [8] | growth [9] | growth [10] | growth [11] | growth [12] | growth [13] | growth [14] | growth [15] | growth [16] | growth [17] | growth [18] | growth [19] | growth [20]
1 | CC(=O)n1c(-c2ccc(Cl)c(Cl)c2)cn(-c2ccc(Cl)cc2)c1=O | 12.8% | -0.456% (active) | 18.4% | 26.6% | -31.2% (active) | 18% | 18.2% | 7.17% (active) | 80.9% | 30.3% | 46.9% | 3.31% (active) | 54.4% | 22.8% | 4.91% (active) | -26.3% (active) | 18.4% | 0.989% (active) |  | 
2 | FC(F)(F)c1ccc(-c2cnc(Cl)nc2N2CCC3(CC2)OCCO3)cc1 | 96.9% | 93.8% | 102% | 85.3% | 87.2% | 96.8% | 90.4% |  |  |  | 103% | 69.5% | 89.8% | 92.6% | 75.8% | 91.1% | 74% | 81.5% | 86.5% | 
3 | CCCCCCN1C(=O)C2=C(c3ccc(Cl)cc3)Nc3c(c(C)nn3-c3ccccc3)C2c2ccccc21 (stereo not given) | 98.1% | 83.6% | 89.4% | 87.8% | 76.7% | 94.8% | 94.6% | 96.4% | 91.1% |  | 91.2% | 79.2% | 107% | 97.1% | 87.5% | 85.8% | 73.4% | 76.3% | 74.5% | 
4 | Cc1ncc(-c2ccoc2)c(NC2CCCCCC2)n1 | 99.4% | 97% | 105% | 93.5% | 105% | 104% | 96.9% | 128% |  |  | 98.5% | 71.7% | 109% | 99.6% | 105% | 107% | 84% | 96.1% | 94.4% | 
5 | O=S(=O)(NCCNc1nccc(-c2c(-c3ccc(F)cc3)nc3sccn23)n1)c1ccc2ccccc2c1 | 44.9% | 79.3% | 105% | 71% | 73.4% | 71.7% | 71.3% |  |  |  | 80.7% | 43.4% | 83.7% | 56.6% | 79.5% | 61.7% | 54% | 46.6% | 68.5% | 
6 | CNc1ncc(-c2ccc(C(F)(F)F)cc2)c(NC2CCCCCC2)n1 |  | 90.9% | 85.2% | 58.9% | 61.8% | 89.9% | 85.8% | 88% |  |  | 84% | 38.4% | 83.5% | 73.1% |  | 70.2% | 68.2% | 43.9% | 60.9% | 74.8%
7 | O=C1OCC2=C1C(c1cccc(Cl)c1)c1cc3c(cc1N2CCO)OCO3 (stereo not given) |  | 11.7% | 37.8% | 17.1% | 25.2% | 22.2% | 42.8% | 51.3% |  | 56.6% | 42.9% | 45.1% | 58.2% | 46.3% | -7.88% (active) | 9.39% (active) | 26.4% | 32.5% | 39.6% | 19%
8 | CCOC(=O)c1ccc(NC(=O)Nc2ncc(Cl)cc2Cl)cc1 |  | 119% | 106% | 99.2% | 77% | 87% | 110% | 106% | 102% | 111% | 86.8% | 96.4% | 108% | 107% | 91.9% | 81.7% | 93.2% | 95.9% |  | 
9 | COc1cccc(Cn2c(-c3nonc3N)nc3ccccc32)c1 |  | -16.7% (active) | 53.3% | 18.4% | 11% | 33.9% | 40.9% |  | -12.2% (active) |  | 43.8% | 33.2% | 31.7% | 46.6% | -19.3% (active) | 9.82% (active) | 25.6% | -5.32% (active) | 20.5% | 16.8%
10 | CC1(C)N=C(N)N=C(N)N1c1ccc(CCc2ccccc2)c(Cl)c1 |  | 35.8% | 31.6% | 13.2% | 18.7% | 23% | 12.6% | 30.3% | 34.9% |  | 18.9% | 87.9% | 21% | 28.7% | 40.9% | 19.8% | 20.2% |  | 53.2% | 0.745% (active)
11 | COc1cc(NC(=O)c2sc3nc4c(cc3c2N)C(O)CCC4)cc(OC)c1 (stereo not given) |  | 82.1% | 93.6% | 78.6% | 99.5% | 73% | 93.3% | 85.1% | 61.6% |  | 93.5% | 85.1% | 102% | 100% | 55.2% | 68.7% | 63.1% | 16.8% | 90.4% | 88.4%
12 | CC1(C)CCC(=NNC(N)=S)CC1 |  | 88.2% | 108% | 105% | 109% | 103% | 89% | 115% | 130% | 90% | 105% | 83.9% | 75.9% | 99.7% |  | 30.3% | 99.8% | 116% | 96.2% | 111%
13 | COc1ccc(-c2nn(-c3cccc(NC(=O)c4ccc(Cl)c(Cl)c4)c3)cc2-c2ccncc2)cc1Cl |  | 74.8% | 87.1% | 64% | 48.6% | 83.7% | 91.2% | 75.3% |  |  | 86.7% | 47.6% | 85% | 78.8% | 54.7% | 61.7% | 62.7% | 24.3% | 73.1% | 78.8%
14 | CC(C)N(CCNc1nc(C(Cl)(Cl)Cl)nc2cc(Cl)ccc12)C(C)C |  | 8.33% (active) | 22.9% | -61.5% (active) | -5.1% (active) | -62.2% (active) | -80.2% (active) | -80.9% (active) | -60% (active) | 8.11% (active) | 17.9% | -29% (active) | -84.3% (active) | -36.2% (active) |  | -8.62% (active) | -21.4% (active) | -28.4% (active) | -84.1% (active) | -97% (active)
15 | CSc1nn(-c2ccccc2)c2ncnc(Oc3ccc(C)cc3)c12 |  | 75.1% | 102% | 91.2% | 82.5% | 99.6% | 95% | 99.5% | 75.3% |  | 88.8% | 84.4% | 94.2% | 76% | 67.8% | 90.5% | 94.9% | 91.8% | 84.8% | 94.5%
16 | COc1ccc2c(c1)C(=O)c1c-2c(OCCN(C)C)nc2ccccc12 |  | 47.2% | 42.9% | 21.1% | 47.2% | 52.4% | -41.8% (active) | 64.9% | 16.5% | 44.7% | 34.7% | -4.51% (active) | 43.3% | 9.68% (active) | 65.8% | 20.9% | 4.41% (active) | 1.16% (active) | 14.6% | 37.4%
17 | CC(=O)[C@H]1CC[C@H]2[C@@H]3CCC4=CC(=O)C=C[C@]4(C)[C@H]3CC[C@]12C |  | 90.3% | 114% | 95.1% | 87.7% | 80.3% | 88.6% |  | 102% | 60.1% | 95.9% | 88.5% | 106% |  | 60.4% | 87.2% | 87.1% | 84.4% | 87.8% | 82.5%
